# Data from ChEMBL document CHEMBL1961873, “Compounds: GSK PKIS; Assays: Nanosyn kinase panel” (2012).
# Key:
# [1] = target: Sphingosine kinase 1 (Homo sapiens) (UniProt Q9NYA1); conditions: at 1 µM;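 note: mean SPHK1 inhibition value reported from the GSK PKIS kinase panel screen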
# [2] = target: T1, Sphingosine kinase 2 (Homo sapiens) (UniProt Q9NRA0); conditions: at 0.1 µM
# T1 sequence (whole entry): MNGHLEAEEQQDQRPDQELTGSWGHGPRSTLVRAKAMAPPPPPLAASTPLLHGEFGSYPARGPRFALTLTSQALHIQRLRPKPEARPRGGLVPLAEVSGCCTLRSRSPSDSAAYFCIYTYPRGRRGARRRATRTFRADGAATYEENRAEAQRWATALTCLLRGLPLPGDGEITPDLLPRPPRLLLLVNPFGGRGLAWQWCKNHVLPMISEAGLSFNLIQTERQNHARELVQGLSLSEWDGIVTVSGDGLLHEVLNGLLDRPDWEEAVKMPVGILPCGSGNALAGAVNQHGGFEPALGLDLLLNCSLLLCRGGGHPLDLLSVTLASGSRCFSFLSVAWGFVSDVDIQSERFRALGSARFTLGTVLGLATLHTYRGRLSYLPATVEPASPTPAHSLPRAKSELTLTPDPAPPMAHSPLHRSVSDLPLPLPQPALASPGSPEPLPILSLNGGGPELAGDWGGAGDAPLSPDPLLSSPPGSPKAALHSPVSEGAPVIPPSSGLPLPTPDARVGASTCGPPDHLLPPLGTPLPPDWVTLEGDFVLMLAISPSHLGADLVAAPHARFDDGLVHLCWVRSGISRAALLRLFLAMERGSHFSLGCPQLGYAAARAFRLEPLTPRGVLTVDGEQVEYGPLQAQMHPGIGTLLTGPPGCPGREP
# [3] = target: T1, Sphingosine kinase 2 (Homo sapiens); conditions: at 1 µM
# [4] = target: Casein kinase II subunit alpha (Homo sapiens) (UniProt P68400); conditions: at 0.1 µM
# Sequence of Casein kinase II subunit alpha (Homo sapiens) (P68400 whole entry, looked up): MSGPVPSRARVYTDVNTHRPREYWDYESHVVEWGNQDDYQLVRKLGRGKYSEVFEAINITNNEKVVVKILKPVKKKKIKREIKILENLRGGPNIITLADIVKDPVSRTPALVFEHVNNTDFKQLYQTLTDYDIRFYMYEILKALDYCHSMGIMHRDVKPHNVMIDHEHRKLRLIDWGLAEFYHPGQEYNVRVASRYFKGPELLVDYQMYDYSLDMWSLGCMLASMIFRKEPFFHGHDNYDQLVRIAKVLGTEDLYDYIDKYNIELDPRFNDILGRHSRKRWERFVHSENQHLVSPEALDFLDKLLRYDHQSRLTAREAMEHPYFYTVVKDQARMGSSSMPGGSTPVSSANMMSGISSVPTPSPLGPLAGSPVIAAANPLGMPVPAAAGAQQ
# [5] = target: Casein kinase II subunit alpha (Homo sapiens) (UniProt P68400); conditions: at 1 µM
# [6] = target: T2, Inhibitor of nuclear factor kappa-B kinase subunit alpha (Homo sapiens) (UniProt O15111); conditions: at 0.1 µM
# T2 sequence (whole entry): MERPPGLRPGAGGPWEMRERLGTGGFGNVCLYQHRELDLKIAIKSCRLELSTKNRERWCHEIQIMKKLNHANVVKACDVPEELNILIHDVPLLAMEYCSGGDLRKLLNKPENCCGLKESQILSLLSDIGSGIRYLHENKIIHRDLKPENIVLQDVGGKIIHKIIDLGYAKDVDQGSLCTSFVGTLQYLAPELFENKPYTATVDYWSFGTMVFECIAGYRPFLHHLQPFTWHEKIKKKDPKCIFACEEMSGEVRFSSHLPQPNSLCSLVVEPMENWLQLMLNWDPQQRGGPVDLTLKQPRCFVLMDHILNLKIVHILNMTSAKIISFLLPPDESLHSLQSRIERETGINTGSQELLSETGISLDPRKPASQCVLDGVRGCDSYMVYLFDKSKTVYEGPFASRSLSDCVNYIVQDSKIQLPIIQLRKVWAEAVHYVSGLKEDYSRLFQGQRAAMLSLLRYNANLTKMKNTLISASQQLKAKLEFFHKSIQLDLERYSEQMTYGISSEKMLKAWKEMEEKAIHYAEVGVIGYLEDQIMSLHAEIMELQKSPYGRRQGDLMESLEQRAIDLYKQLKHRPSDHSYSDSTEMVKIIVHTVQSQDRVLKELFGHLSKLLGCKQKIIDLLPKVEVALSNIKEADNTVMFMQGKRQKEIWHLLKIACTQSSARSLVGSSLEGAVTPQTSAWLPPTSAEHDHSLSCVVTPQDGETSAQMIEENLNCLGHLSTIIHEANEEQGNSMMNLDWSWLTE
# [7] = target: T2, Inhibitor of nuclear factor kappa-B kinase subunit alpha (Homo sapiens); conditions: at 1 µM
# [8] = target: T3, Inhibitor of nuclear factor kappa-B kinase subunit beta (Homo sapiens) (UniProt O14920); conditions: at 0.1 µM
# T3 sequence (whole entry): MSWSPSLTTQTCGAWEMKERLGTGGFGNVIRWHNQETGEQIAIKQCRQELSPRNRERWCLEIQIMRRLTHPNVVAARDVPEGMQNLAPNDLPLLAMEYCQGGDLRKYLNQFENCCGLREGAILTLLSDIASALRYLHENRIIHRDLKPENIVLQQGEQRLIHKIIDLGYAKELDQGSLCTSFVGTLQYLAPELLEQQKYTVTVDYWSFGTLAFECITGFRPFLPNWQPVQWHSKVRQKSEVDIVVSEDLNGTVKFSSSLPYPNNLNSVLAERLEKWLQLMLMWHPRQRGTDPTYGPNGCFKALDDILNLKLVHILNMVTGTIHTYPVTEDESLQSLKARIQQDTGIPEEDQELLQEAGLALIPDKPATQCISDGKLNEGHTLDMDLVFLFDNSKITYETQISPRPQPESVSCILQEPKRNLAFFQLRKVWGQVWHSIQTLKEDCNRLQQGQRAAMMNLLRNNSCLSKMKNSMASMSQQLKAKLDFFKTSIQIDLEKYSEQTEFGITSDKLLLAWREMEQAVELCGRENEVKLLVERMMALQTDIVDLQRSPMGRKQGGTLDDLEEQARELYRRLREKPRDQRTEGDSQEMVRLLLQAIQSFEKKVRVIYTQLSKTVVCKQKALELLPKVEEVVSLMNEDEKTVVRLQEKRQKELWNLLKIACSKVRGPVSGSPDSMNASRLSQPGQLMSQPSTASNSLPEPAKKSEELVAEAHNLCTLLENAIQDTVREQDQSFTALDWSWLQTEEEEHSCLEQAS
# [9] = target: T3, Inhibitor of nuclear factor kappa-B kinase subunit beta (Homo sapiens); conditions: at 1 µM
# [10] = target: T4, Inhibitor of nuclear factor kappa-B kinase subunit epsilon (Homo sapiens) (UniProt Q14164); conditions: at 0.1 µM;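 note: mean inhibition of IKKε reported, from the GSK PKIS dataset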
# T4 sequence (whole entry): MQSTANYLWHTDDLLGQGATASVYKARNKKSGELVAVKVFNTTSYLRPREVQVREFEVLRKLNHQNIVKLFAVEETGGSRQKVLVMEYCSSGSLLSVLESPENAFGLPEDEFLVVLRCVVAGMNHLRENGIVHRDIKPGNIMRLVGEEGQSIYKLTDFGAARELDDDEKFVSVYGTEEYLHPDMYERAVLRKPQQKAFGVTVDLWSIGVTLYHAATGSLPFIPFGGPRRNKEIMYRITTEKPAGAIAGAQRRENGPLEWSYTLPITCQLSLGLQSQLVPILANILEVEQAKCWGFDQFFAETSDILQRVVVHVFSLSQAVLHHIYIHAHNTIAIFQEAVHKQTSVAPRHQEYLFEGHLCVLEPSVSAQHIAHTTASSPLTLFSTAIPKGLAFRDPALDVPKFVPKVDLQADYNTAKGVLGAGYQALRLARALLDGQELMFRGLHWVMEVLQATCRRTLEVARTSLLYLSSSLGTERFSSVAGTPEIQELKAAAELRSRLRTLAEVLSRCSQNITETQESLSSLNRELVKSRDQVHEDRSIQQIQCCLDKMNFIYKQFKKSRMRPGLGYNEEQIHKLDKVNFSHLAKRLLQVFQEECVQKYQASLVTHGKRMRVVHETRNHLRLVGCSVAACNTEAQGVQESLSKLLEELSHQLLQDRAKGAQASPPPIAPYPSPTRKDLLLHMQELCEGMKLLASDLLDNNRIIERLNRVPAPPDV
# Sequence of Sphingosine kinase 1 (Homo sapiens) (Q9NYA1 whole entry): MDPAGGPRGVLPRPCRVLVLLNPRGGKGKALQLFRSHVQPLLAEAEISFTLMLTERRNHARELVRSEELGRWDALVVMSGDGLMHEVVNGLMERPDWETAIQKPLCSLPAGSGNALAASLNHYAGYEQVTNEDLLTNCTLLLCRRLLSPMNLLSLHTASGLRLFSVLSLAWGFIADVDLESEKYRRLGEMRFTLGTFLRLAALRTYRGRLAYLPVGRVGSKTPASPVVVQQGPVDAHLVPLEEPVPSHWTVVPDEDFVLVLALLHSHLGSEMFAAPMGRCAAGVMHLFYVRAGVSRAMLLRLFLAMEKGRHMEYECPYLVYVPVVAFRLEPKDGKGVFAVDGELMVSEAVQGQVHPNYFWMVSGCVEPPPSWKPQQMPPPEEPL
compound,measurement,setting,value
COc1cc(Nc2ncc(-c3ccccc3)o2)cc(OC)c1OC,inhibition,[1],0.49%
same,inhibition,[2],1.41%
same,inhibition,[3],-0.15%
same,inhibition,[4],0.33%
same,inhibition,[5],4.02%
same,inhibition,[6],2.97%
same,inhibition,[7],4.62%
same,inhibition,[8],0.7%
same,inhibition,[9],4.06%
same,inhibition,[10],0.76%
COc1cc2ncn(-c3cc(OCc4cccs4)c(C(N)=O)s3)c2cc1OC,inhibition,[1],-0.69%
same,inhibition,[2],0.11%
same,inhibition,[3],-0.11%
same,inhibition,[4],5.63%
same,inhibition,[5],20.8%
same,inhibition,[6],3.56%
same,inhibition,[7],4.87%
same,inhibition,[8],3.09%
same,inhibition,[9],6.07%
same,inhibition,[10],7.67%
NC(=O)c1ccc(Oc2nccc(-c3c(-c4ccc(F)cc4)ncn3C3CCNCC3)n2)cc1,inhibition,[1],2.16%
same,inhibition,[2],0.71%
same,inhibition,[3],0.08%
same,inhibition,[4],2.95%
same,inhibition,[5],2.91%
same,inhibition,[6],5.54%
same,inhibition,[7],7.33%
same,inhibition,[8],7.24%
same,inhibition,[9],6.83%
same,inhibition,[10],8.54%
CS(=O)(=O)CCNCc1cc(-c2cc3c(Nc4ccc(OCc5cccc(F)c5)c(Cl)c4)ncnc3s2)cs1,inhibition,[1],3.45%
same,inhibition,[2],-0.27%
same,inhibition,[3],0.36%
same,inhibition,[5],2.87%
same,inhibition,[6],10.9%
same,inhibition,[7],9.95%
same,inhibition,[8],7.54%
same,inhibition,[9],6.76%
same,inhibition,[10],6.48%
CCS(=O)(=O)c1ccc(OC)c(Nc2ncc(-c3ccccc3Cl)o2)c1,inhibition,[1],-2.06%
same,inhibition,[2],0%
same,inhibition,[3],-1.74%
same,inhibition,[4],3.8%
same,inhibition,[5],23.3%
same,inhibition,[6],2.45%
same,inhibition,[7],3.42%
same,inhibition,[8],1.4%
same,inhibition,[9],-0.23%
same,inhibition,[10],3.21%
COc1ccc2ncn(-c3cc(O[C@H](C)c4ccccc4Cl)c(C(N)=O)s3)c2c1,inhibition,[1],-2.39%
same,inhibition,[2],-0.22%
same,inhibition,[3],0.79%
same,inhibition,[4],5.1%
same,inhibition,[5],3.41%
same,inhibition,[6],7.01%
same,inhibition,[7],6.42%
same,inhibition,[8],6.12%
same,inhibition,[9],4.8%
same,inhibition,[10],5.23%
CN(c1ccc(NC(=O)Nc2c(Cl)cccc2Cl)cc1)c1ccnc(Nc2cccc(CS(C)(=O)=O)c2)n1,inhibition,[1],-2.39%
same,inhibition,[2],0.77%
same,inhibition,[3],-0.82%
same,inhibition,[4],2.18%
same,inhibition,[5],6.66%
same,inhibition,[6],-7.42%
same,inhibition,[8],3.11%
same,inhibition,[9],2.65%
same,inhibition,[10],6.91%
Fc1ccc(-c2ncn(C3CCNCC3)c2-c2ccnc(Oc3ccc4c(c3)OCO4)n2)cc1,inhibition,[1],-2.26%
same,inhibition,[2],-0.59%
same,inhibition,[3],0%
same,inhibition,[4],11.3%
same,inhibition,[5],3.74%
same,inhibition,[6],5%
same,inhibition,[7],9.09%
same,inhibition,[8],6.93%
same,inhibition,[9],8.89%
same,inhibition,[10],7.17%
